Measurements as given in PubChem BioAssay (NCATS).
Results filed as inconclusive are left out. Activity calls are given as the source filed them. Calls follow the shape of the dose curve; as a rule, active = well fitted inhibition curve with a large enough effect; inconclusive = small, poorly fitted or top-dose-only effect; inactive = no such curve, though single readings can be large or run the other way.

Experiment: qHTS Screen of the MIPE 4.0 Collection Against Ewings Sarcoma (TC71) (AID 1259253); also: nearly all actives have a fitted effect of over 40% in size
Conditions: TC71 Ewing sarcoma viability, CellTiter-Glo, 48 h; series mostly up to 45.8 µM
Excerpt: There is a large unmet medical need for treatments for Ewing sarcoma, a pediatric sarcoma. We sought to identify compounds that inhibited Ewing sarcoma cells in vitro with the goal to then test promising drugs in two drug combinations in vitro to look for synergistic drug combinations. Promising combinations would then proceed to additional validation, including in vivo testing.
Using the NCATS developed oncology compound library called the Mechanism of Interrogation Plate (MIPE), four Ewing sarcoma cell lines were evaluated (TC32, TC71, RDES, EW8). Compounds, in a 12-point titration series, were incubated with cells for 48 hours and the read out was cell viability (CellTiter-Glo from Promega). These initial experiments were used to select appropriate concentrations of each single agent for subsequent two-drug matrix combinations such that the concentrations in the matrices would span both activity and non-activity.
Cells, in the log phase of growth, were seeded in 5 uL of RPMI plus 5% FBS, […] L-glutamine, 100 U/ml penicillin and 100 ug/ml streptomycin into 1536-well solid-bottom white tissue culture treated Greiner Bio One Plates (789173-F) using a MultiDrop Combi (Thermofisher Scientific) dispenser and a small sterile cassette. One column was media alone to be used as a :"no cells" control. The plates were then covered with sterilized stainless steel gasketed lids from Kalypsys. After allowing cells to attach for 4 hours, 23 nL of test compound or control (negative control DMSO and positive control 9.2 uM Bortezomib-final) were added from a 1536-well polypropylene compound source plate to each well using a 1536 head pin tool from Kalypsys. Cells were then incubated for 48 hours at 37C, 95% relative humidity and 5% CO2. After 48 hours, plates were removed from the incubator and 3 uL of CellTiter-Glo (Promega) was added using an Aurora Flying Reagent Dispenser Bioraptor. Plates were incubated at room temperature for 10 minutes prior to reading the luminescence on the Viewlux (PerkinElmer). The relative luciferase units are used to calculate the percent activity using the activity of DMSO in the cells and no cells columns for normalization of no inhibition and full inhibition respectively.
Potency is read from the fitted curve at half-maximal effect.

SMILES	Potency
CC(C)CNc1ccnc(NCc2csc(-c3ccccc3)n2)n1	9.35 µM (active)
COc1cc2nccc(Oc3ccc(NC(=O)Nc4cc(C)on4)c(Cl)c3)c2cc1OC	2.64 µM (active)
CCN(CC)CCCCNc1nc2cc(Cl)c(Cl)cc2nc1-c1ccc(-c2cccs2)s1	23.5 µM (active)
O=S(=O)(NCCNCC=Cc1ccc(Br)cc1)c1cccc2cnccc12	2.64 µM (active)
CCCCC(F)(F)[C@@]1(O)CC[C@H]2[C@H](CC(=O)[C@@H]2CCCCCCC(=O)O)O1	2.96 µM (active)
COc1ccc(-c2oc3c(CC=C(C)C)c(O)cc(O)c3c(=O)c2O)cc1	18.7 µM (active)
N=C1SC(=Cc2ccc(-c3ccc4c(c3)C(=O)NC4=O)o2)C(=O)N1c1ccc(Br)cc1	20.9 µM (active)
Cc1cc2nc3c(=O)[nH]c(=O)nc-3n(CC(O)C(O)C(O)CO)c2cc1C (stereo not given)	26.4 µM (active)
CON(C)C(=O)N1N=C(c2cc(F)ccc2F)S[C@]1(CCCN)c1ccccc1	inactive
CCCCC(C=O)NC(=O)C(CC(C)C)NC(=O)OCc1ccccc1 (stereo not given)	inactive
CC(C)n1c(C=C[C@H](O)C[C@H](O)CC(=O)O)c(-c2ccc(F)cc2)c2ccccc21	3.32 µM (active)
CCCCCCCCCCCCCC(=O)N[C@H](CO)[C@H](O)c1ccc([N+](=O)[O-])cc1	inactive
CCN1C[C@H](C)n2c(c(O)c3c(=O)n(Cc4ccc(F)c(Cl)c4)nc(C(=O)NC)c32)C1=O	inactive
NC[C@H]1O[C@H](O[C@@H]2[C@@H](O)[C@@H](O[C@H]3O[C@H](CO)[C@@H](O)[C@H](N)[C@@H]3O)[C@H](N)C[C@@H]2N)[C@H](O)[C@@H](O)[C@H]1O	inactive
O=c1[nH]c(=O)n([C@H]2C[C@@H](O)[C@@H](CO)O2)cc1I	5.9 µM (active)
NC(=O)c1ncn([C@@H]2O[C@H](CO)[C@@H](O)[C@@H]2O)n1	inactive
CC(=O)N1CCN(c2ccc(OCc3nn(C)c(C)c3-c3cccc4c(CCCOc5cc(C)c(Cl)c(C)c5)c(C(=O)O)n(Cc5cccnc5)c34)cc2)CC1	20.9 µM (active)
Oc1cc(O)cc(C=Cc2ccc(O)c(O)c2)c1	18.7 µM (active)
CC(C)C[C@@H](C(=O)N[C@H](C(=O)OC1CCCC1)c1ccccc1)[C@H](O)C(=O)NO	18.7 µM (active)
NC(=O)c1ccc(N(C(N)=O)c2c(F)cccc2F)nc1-c1ccc(F)cc1F	inactive

SMILES	Potency
CCCC1OC2C[C@@H]3[C@H]4CCC5=CC(=O)C=C[C@]5(C)[C@H]4C(O)C[C@]3(C)[C@]2(C(=O)CO)O1 (stereo not given in full)	13.2 µM (active)
CC(C)C[C@@H](N)[C@H](O)C(=O)N[C@H](C(=O)N[C@H](C(=O)N[C@@H](CC(=O)O)C(=O)O)C(C)C)C(C)C	18.7 µM (active)
CC(C)(O)CC(=O)NCCn1ccc2ncnc(Nc3ccc(Oc4cccc(C(F)(F)F)c4)c(Cl)c3)c21	26.4 µM (active)
NS(=O)(=O)c1ccc(Nc2nc(OCC3CCCCC3)c3[nH]cnc3n2)cc1	14.8 µM (active)
CN(C)CC[C@H](CSc1ccccc1)Nc1ccc(S(=O)(=O)NC(=O)c2ccc(N3CCN(Cc4ccccc4-c4ccc(Cl)cc4)CC3)cc2)cc1[N+](=O)[O-]	16.6 µM (active)
CCN1CCC(n2cc(CNc3cc(Cl)c4ncc(C#N)c(Nc5ccc(F)c(Cl)c5)c4c3)nn2)CC1	18.7 µM (active)
C[C@@H](N)c1ccc(C(=O)Nc2ccnc3[nH]ccc23)cc1	16.6 µM (active)
CNc1nc(-c2ccc3c(N)n[nH]c3c2)cc(N2C[C@@H](C(=O)NC3CCCCC3)CC[C@@H]2C)n1	20.9 µM (active)
Cc1[nH]c(C=C2C(=O)Nc3ccc(S(=O)(=O)N(C)c4cccc(Cl)c4)cc32)c(C)c1C(=O)N1CCN(C)CC1	26.4 µM (active)
COc1cc(Cl)cn2c(-c3cccc(NC4CNC4)n3)cnc12	23.5 µM (active)
CS(=O)(=O)c1ccc(C2=C(c3ccccc3)C(=O)OC2)cc1	18.7 µM (active)
NC(=O)c1nnn(Cc2cc(Cl)c(C(=O)c3ccc(Cl)cc3)c(Cl)c2)c1N	18.7 µM (active)
O=c1[nH]nc(OCCCc2ccc(Cl)cc2)c(NCc2cccnc2)c1Br	16.6 µM (active)
CC(=O)OCC(=O)[C@@]1(O)CC[C@H]2[C@@H]3CCC4=CC(=O)C=C[C@]4(C)[C@@H]3[C@@H](O)C[C@@]21C	9.35 µM (active)
CC[C@H](C)n1cc(C)c2c(C(=O)NCc3c(C)cc(C)[nH]c3=O)cc(-c3ccc(N4CCNCC4)nc3)cc21	11.8 µM (active)
CCCCCCOC(=O)N=C(N)c1ccc(NCc2nc3cc(C(=O)N(CCC(=O)OCC)c4ccccn4)ccc3n2C)cc1	20.9 µM (active)
Cc1ccc(NC(=O)c2cccc(N(C)C)c2)cc1NC(=O)c1ccc(O)cc1	0.526 µM (active)
C[C@@H]1[C@H](O)[C@@H](C)C=CC=CC=CC=CC=CC=CC=C[C@H](O[C@@H]2O[C@H](C)[C@H](O)[C@H](N)[C@@H]2O)C[C@@H]2O[C@](O)(C[C@@H](O)C[C@@H](O)[C@H](O)CC[C@@H](O)C[C@@H](O)CC(=O)O[C@H]1C)C[C@H](O)[C@@H]2C(=O)O	0.372 µM (active)
N#CC(c1ccnc(NCCc2cccnc2)n1)c1nc2ccccc2s1 (stereo not given)	16.6 µM (active)
CN[C@@H]1[C@@H](O)[C@@H](O[C@@H]2[C@@H](O)[C@H](O[C@H]3O[C@H](CN)[C@@H](O)[C@H](O)[C@@H]3O)[C@@H](N)C[C@@H]2NC(=O)[C@@H](O)CN)OC[C@]1(C)O	inactive
